# Unmarked numbers belong to inactive results. Active and inactive are the calls of the source.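 The calls were made as follows: active = inhibition above 50%; inactive = the rest.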
# Test: human hepatoma cell viability loss – ATP luminescence, cytotoxicity control for P. falciparum antimalarial project, primary screen (AID 2303);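 also: 0% = DMSO wells and 100% = digitonin-killed cells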
# Conditions: HepG2 viability, 24-48 h, at 10 µM, hits give high values
row,SMILES,inhibition
1,CCN1CCC(N(Cc2ccc(-c3ccc(Cl)cc3)cc2)C(=O)Cn2c(CCc3cccc(F)c3F)cc(=O)c3ccccc32)CC1,100% (active)
2,O=C(c1ccc(Cl)cc1)C1CCCN(C2CCN(CCc3ccccc3)CC2)C1 (centres undefined),37%
3,N#Cc1ccc2c(c1)CCN(CCC1CCC(NC(=O)c3cc4cccc([N+](=O)[O-])c4[nH]3)CC1)C2 (centres undefined),-4%
4,CCCCNC(=O)C(C)NC(=O)c1ccc(O)c(-c2ccc(Cl)c(Cl)c2)c1 (centres undefined),-5%
5,CCN(CC)CCOc1ccc(C(O)(C#CC(O)(c2ccc(Br)cc2)c2ccc(OCCN(CC)CC)cc2)c2ccc(Br)cc2)cc1 (centres undefined),99% (active)
6,CC(=O)c1ccc(Nc2c(C(N)=O)cnc3cc(-c4c(C)noc4C)ccc23)cc1,-3%
7,O=C(/C=C/c1c[nH]c2ccccc12)NCCCCCN1CCC(c2c[nH]c3ccccc23)CC1,20%
8,CN1CCCC1CCNCc1ccc(-c2ccc(CNCCc3ccccc3)cn2)cc1 (centres undefined),25%
9,NC1=NC(c2ccccc2)(c2ccccc2)C(=O)N1Cc1ccc(-c2cccnc2)cc1,15%
10,CCCCCCNC(=O)C1Cc2c([nH]c3ccc(C)cc23)C2(CCN(Cc3ccccc3)CC2)N1 (centres undefined),25%
11,Cc1ccc2nc(C)cc(NN=CC=Cc3ccccc3)c2c1,0%
12,CCOc1c(CNCCCNc2cc(=O)c3ccccc3[nH]2)cc(I)cc1OC,-4%
13,CC(=O)CSC(C=Cc1ccc(N(C)C)cc1)=Nc1ccccc1,38%
14,N#Cc1ccc(N(CCOc2ccc3c(c2)CCC(=O)N3)Cc2ccccc2C(F)(F)F)cc1C(F)(F)F,19%

# Source: PubChem BioAssay
